Inconclusive results are not listed. Values without a mark were called inactive. Calls of active or inactive are those of the source. Calls come from the whole dose curve; as a rule, active = well fitted curve in the direction sought with a large enough effect; inconclusive = small, poorly fitted or top-dose-only effect, or another doubt; inactive = no such curve, though single readings can be large; an effect the other way counts as inactive or inconclusive.
Key:
Tov-21-G = assay: Primary qHTS to identify gynecologic anti-cancer compounds using libraries of approved drugs and bioactive compounds (AID 1345084); details: Gynecologic cancer cell panel viability, ATPlite luminescence, 48 h; series mostly up to 57.5 µM; note: nearly all actives have a fitted effect of over 55% in size
Outline: (§1)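 In this quantitative HTS, cell killing is estimated from loss of ATP-dependent luciferase light. Cells see five compound concentrations over a 48 h exposure.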

[1] = qHTS assay to identify inhibitors of the type 1 interferon - major histocompatibility complex class I in skeletal muscle: Counter screen cell viability and HiBit confirmation (AID 1347412); details: iHSKM muscle cells + IFN-b, HiBiT or CellTiter-Glo, 24 h; for activity change, negative = inhibition: at 45.9 µM (top of the series); for all read-outs here: nearly all actives have a fitted effect of over 60% in size
Outline: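 After 24 h with human IFN-beta (4 ng/ml) and compound titrations (top 46 uM final, 1:3, 12 points), HLA-B HiBit myoblasts were lysed for either Nano-Glo HiBiT luminescence or CellTiter Glo viability on paired plates.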

Tov112D = assay: Primary qHTS to identify gynecologic anti-cancer compounds using libraries of approved drugs and bioactive compounds (AID 1345084); details: Gynecologic cancer cell panel viability, ATPlite luminescence, 48 h; series mostly up to 57.5 µM; note: nearly all actives have a fitted effect of over 55% in size
Outline: as §1

[2] = Drug repurposing screens with cells derived from glioblastoma tumor samples (AID 1345199); details: GBM patient neurospheres viability, ATP luminescence, 48 h; note: nearly all actives have a fitted effect of over 40% in size
Outline: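 Primary testing used CD133+ neurospheres from four GBM patients, seven concentrations, 48 h exposure and ATP-based viability; confirmation added three slower-growing patient lines.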

[3] = at 45.9 µM (top of the series), tumour line B
[4] = at 45.9 µM (top of the series), tumour line D
[5] = at 46.1 µM (top of the series), tumour line C
% is set by controls: 0 for no effect and ±100 for the full control effect; potency is the fitted concentration of half-maximal effect.

With C=CC(=O)Nc1ccc2ncnc(Nc3cccc(Br)c3)c2c1 the Potency (Tov-21-G) was 10 µM (active) and the activity change, negative = inhibition ([1]; Viability) was -0.162%.

In the case of Cc1cc(-c2nc3cc(F)ccc3s2)ccc1NC(=O)[C@@H](N)CCCCN, the Potency (Tov-21-G) is reported as 14.1 µM (active), the Potency (Tov112D) is reported as 15.8 µM (active) and the Potency ([1]; Viability) is reported as 22.2 µM (active).

With C[C@@H]1O[C@@H](O[C@H]2[C@H](OC(=O)[C@]34CCC(C)(C)C[C@H]3C3=CCC5[C@@]6(C)C[C@H](O)[C@H](O[C@@H]7O[C@H](CO)[C@@H](O)[C@H](O)[C@H]7O)[C@](CO)(C(=O)O)C6CC[C@@]5(C)[C@]3(C)C[C@H]4O)OC[C@H](O)[C@@H]2O)[C@H](O)[C@H](O)[C@H]1O[C@@H]1OC[C@@H](O)[C@H](O[C@@H]2OC[C@](O)(CO)[C@H]2O)[C@H]1O (stereo not given in full) the Potency (Tov112D) was 1.41 µM (active).

For C[C@@H]1CC[C@]2(C(=O)O)CC[C@]3(C)C(=CCC4[C@@]5(C)CC[C@H](O)[C@](C)(C(=O)O)C5CC[C@]43C)C2[C@]1(C)O (stereo not given in full), the Potency (Tov-21-G) was “inactive” and the Potency (Tov112D) was “inactive”.

In the case of OC(c1ccc(-c2ccc(CN3CCN(Cc4ccncc4)CC3)cc2)c(F)c1)(C(F)(F)F)C(F)(F)F, the Potency (Tov-21-G) is reported as “inactive”, the Potency (Tov112D) is reported as “inactive” and the activity change, negative = inhibition ([1]; HiBiT) is reported as -18.6%. The activity change, negative = inhibition ([1]; Viability) was -8.6%.

For Cc1nc2ccc(CN(C)c3ccc(C(=O)NC(CCC(=O)O)C(=O)O)s3)cc2c(=O)[nH]1 (stereo not given), the Potency (Tov112D) was 0.282 µM (active).

With COC(C)(C)CCn1nc(Nc2c(C)cccc2C)c2cnc(Nc3ccc(OCCN4CCCC4)c(F)c3)nc21 the Potency (Tov-21-G) was 1.78 µM (active), the Potency (Tov112D) was “inactive” and the Potency ([1]; HiBiT) was 15.7 µM (active).

For CC(C)(C)c1ccc2c(c1)CC[C@H]2NC(=O)Nc1cccc2[nH]ncc12, the Potency (Tov-21-G) was “inactive” and the Potency (Tov112D) was “inactive”.

For Cn1ncc2cc(-c3cnc(N)c(Cl)c3N3CCC4(CCNC4=O)CC3)ccc21, the Potency (Tov-21-G) was “inactive”, the Potency (Tov112D) was “inactive” and the activity change, negative = inhibition ([1]; Viability) was 5.32%.

In the case of CCCC(CCC)C(=O)Nc1ccn([C@@H]2O[C@H](CO)[C@@H](O)C2(F)F)c(=O)n1, the Potency (Tov112D) is reported as 10 µM (active).

For CC(=O)O[C@@H]1C[C@@]2(C)C(CC[C@]3(C)C2CC=C2C4CC(C)(C)CC[C@]4(C(=O)O)CC[C@]23C)C(C)(C)[C@H]1O (stereo not given in full), the Potency (Tov-21-G) was “inactive” and the Potency (Tov112D) was “inactive”.

For Cc1c[nH]c2ncnc(N3CCC(CN)(C(=O)Nc4cccc(OC(=O)N(C)C)c4)CC3)c12, the Potency (Tov112D) was “inactive”.

With Cc1[nH]c2ccccc2c1CCNCc1ccc(/C=C/C(=O)NO)cc1 the Potency (Tov-21-G) was 0.708 µM (active), the Potency (Tov112D) was 0.316 µM (active) and the Potency ([1]; HiBiT) was 0.0625 µM (active). The activity change, negative = inhibition ([1]; Viability) was -25.2%.

In the case of C=C(C)C(=O)OC1CC(CO)CCC/C(CO)=C/C2OC(=O)C(=C)C21 (stereo not given), the Potency (Tov112D) is reported as “inactive”.

In the case of COc1ccnc(CS(=O)c2nc3cc(OC(F)F)ccc3[nH]2)c1OC (stereo not given), the Potency (Tov-21-G) is reported as “inactive”, the Potency (Tov112D) is reported as “inactive” and the activity, negative = cell killing [2, 3] is reported as -14.8%. For the same compound, the activity, negative = cell killing [2, 4] was -24.9%, the activity, negative = cell killing [2, 5] was -12.9% and the Potency ([2]; tumour line A) was 28.2 µM (active).

With CCC[C@@]1(CCc2ccccc2)CC(O)=C([C@H](CC)c2cccc(NS(=O)(=O)c3ccc(C(F)(F)F)cn3)c2)C(=O)O1 the Potency (Tov-21-G) was “inactive”, the Potency (Tov112D) was “inactive” and the activity, negative = cell killing [2, 3] was -17%. It also gave an activity, negative = cell killing [2, 4] of -1.26% and an activity, negative = cell killing [2, 5] of -12.2%.

In the case of CN(C)C(=O)NC1(c2ccccc2)CCN(CCC[C@]2(c3ccc(Cl)c(Cl)c3)CCCN(C(=O)c3ccccc3)C2)CC1, the Potency (Tov112D) is reported as “inactive”.

With C=C(C=O)[C@]1(O)C[C@@]2(C)C(=CC1=O)C=C[C@H](OC(=O)/C=C/C=C/[C@H](C)CC)[C@@H]2C the Potency (Tov112D) was “inactive”.

For O=C1Nc2nc(-c3c(O)cccc3OCC3CC3)cc([C@@H]3CCCNC3)c2CO1, the Potency (Tov-21-G) was 14.1 µM (active), the Potency (Tov112D) was 22.4 µM (active) and the Potency ([1]; HiBiT) was 7.01 µM (active). For the same compound, the activity change, negative = inhibition ([1]; Viability) was -25%.

With Cc1cc(-c2cnc(N)c3c(-c4ccc5scnc5c4)csc23)n(C)n1 the Potency (Tov112D) was “inactive”.

For CC(=O)Nc1nc(C)c(-c2nc(N3CCCC(O)C3)no2)s1 (stereo not given), the Potency (Tov112D) was “inactive”.

For N#Cc1ccc(O[C@@H]2c3ccccc3C[C@H]2N2CCC[C@@H](N)C2)c(Cl)c1, the Potency (Tov112D) was “inactive”.

In the case of COc1cccc(-c2cc(F)ccc2C2Cc3nc(N)nc(C)c3C(=O)N2)n1 (stereo not given), the Potency (Tov-21-G) is reported as 0.282 µM (active) and the Potency ([1]; HiBiT) is reported as 0.0222 µM (active).

With COc1cc(N2CCC(N)CC2)ccc1Nc1ncc(Cl)c(-c2c[nH]c3ccccc23)n1 the Potency (Tov-21-G) was 8.91 µM (active) and the Potency ([1]; HiBiT) was 5.57 µM (active).

With C1=C/COCc2cc(ccc2OCCN2CCCC2)Nc2nccc(n2)-c2cccc(c2)COC/1 the Potency (Tov-21-G) was 10 µM (active), the Potency (Tov112D) was 11.2 µM (active) and the Potency ([1]; HiBiT) was 3.52 µM (active).

For O=C(Nc1ccc(N2C(=O)[C@@H]3[C@H](C2=O)[C@@H]2C=C[C@H]3C2)c(Cl)c1)c1ccccn1, the Potency (Tov112D) was “inactive”.

For C=C(C)Cn1c(SCC(=O)c2cccs2)nc2sc3c(c2c1=O)CCCC3, the Potency (Tov112D) was “inactive”.

In the case of Nc1nc(NC2CC2)cc(-c2cccc(Cl)c2Cl)n1, the Potency (Tov112D) is reported as 12.6 µM (active).

In the case of CC(/C=C/C(=O)NO)=C\[C@@H](C)C(=O)c1ccc(N(C)C)cc1, the Potency (Tov-21-G) is reported as 3.55 µM (active), the Potency (Tov112D) is reported as 1.78 µM (active) and the Potency ([1]; HiBiT) is reported as 1.76 µM (active). It also gave an activity change, negative = inhibition ([1]; Viability) of -7.11%.

For C=C1C(=O)O[C@@H]2C[C@@]3(C)CCCC(=C)[C@]3(O)C[C@H]12, the Potency (Tov112D) was “inactive”.
